Measurements published in PubChem BioAssay AID588795 (National Center for Advancing Translational Sciences (NCATS), 2011).
“And” between values parts separate entries of the source, which are not always exact repeats. Identical values can stand only once. Among all 390,000 compounds or so, about 1,400 (0.36%) were called active. Inconclusive results (about 2%) are left out. Calls come from the whole dose curve; as a rule, active = well fitted inhibition curve with a large enough effect; inconclusive = small, poorly fitted or top-dose-only effect; inactive = no such curve, though single readings can be large or run the other way. The full list was thinned out, with actives kept by preference. The source holds several records for some structures; these can differ, active in one and inactive in another.

The molecules below were run against Flap endonuclease 1 (Homo sapiens) (UniProt P39748) (assay: qHTS Assay for the Inhibitors of Human Flap endonuclease 1 (FEN1).). Settings: Recombinant FEN1 flap cleavage, fluorescence, 15 min; series mostly up to 114 µM; activity change, negative = inhibition: at the top concentration.
Sequence of Flap endonuclease 1 (Homo sapiens) (P39748 whole entry, looked up, the tested form may be a part): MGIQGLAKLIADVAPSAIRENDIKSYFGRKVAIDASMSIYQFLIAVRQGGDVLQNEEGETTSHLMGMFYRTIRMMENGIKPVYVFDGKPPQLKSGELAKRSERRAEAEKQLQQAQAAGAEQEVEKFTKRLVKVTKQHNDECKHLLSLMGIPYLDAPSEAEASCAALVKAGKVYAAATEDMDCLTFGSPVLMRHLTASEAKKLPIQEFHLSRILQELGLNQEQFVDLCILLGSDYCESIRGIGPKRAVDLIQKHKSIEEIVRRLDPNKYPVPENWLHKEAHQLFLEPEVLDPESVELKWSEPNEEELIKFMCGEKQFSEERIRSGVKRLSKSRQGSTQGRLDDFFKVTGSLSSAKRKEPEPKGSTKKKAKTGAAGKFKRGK
From the text: The major human flap endonuclease FEN1 is an efficient structure-specific enzyme that recognizes and cleaves a 5'-unannealed DNA flap. It belongs to the RAD2 family nucleases, which are involved in DNA metabolism and are highly conserved in prokaryotes and eukaryotes. FEN1 is a key enzyme in DNA replication, repair and maintenance of genomic stability. 5'-flap removal by FEN1 is critical for Okazaki fragment processing during lagging strand DNA synthesis, long-patch base excision repair (LP BER), and regulating or facilitating recombination events. […] Deletion of the yeast FEN1 gene, i.e. rad27, results in an increased frequency of short DNA (3-32 bp) repeats, micro- and mini-satellite formation, trinucleotide repeat expansion, spontaneous recombination events, and a severe growth defect in association with cell cycle arrest in late S/G2 phase. […] Cells from fen1-/- blastocysts show increased apoptotic cell death after ionizing radiation treatment, and chicken cells lacking the fen1 gene are hypersensitive to DNA alkylating agents, e.g. methylmethane sulfonate (MMS) and N-methyl-N'-nitro-N-nitrosoguanidine (MNNG), as well as hydrogen peroxide.
NIH Chemical Genomics Center [NCGC]
NIH Molecular Libraries Probe Centers Network [MLPCN]
Assay Submitter (PI): David Wilson, National Institute of Aging
Three uL of reagents (buffer in column 3 and 4 as negative control and 10 nM FEN1 in columns 1, 2, and 5-48) were dispensed into 1,536-well black solid-bottomed plate. Compounds (23 nL) were transferred via Kalypsys pin tool equipped with 1536-pin array (10 nL slotted pins, V&P Scientific, San Diego, CA). The plates were then incubated for 15 min at room temperature, and 1 uL substrate (50 nM final concentration) were added to start the reaction read twice at 0 min read and 15 min on ViewLux reader. Throughout the screen, reagent bottle and all liquid lines were chilled and made light-tight to minimize reagent degradation. All screening operations were performed on a fully integrated robotic system (Kalypsys, San Diego, CA) containing one RX-130 and two RX-90 anthropomorphic robotic arms (Staubli, Duncan, SC). Library plates were screened starting from the lowest and proceeding to the highest concentration, and a "double-dipping" step of the highest concentration was required to access higher concentrations of compounds. Vehicle-only plates, with DMSO being pin-transferred to the entire column 5-48 compound area, were inserted uniformly at the beginning and the end of each library in order to monitor for and record any shifts in the background, which can be affected by reagent dispensers or loss in enzyme activity overtime. Screening data was corrected, normalized, and concentration-effect relationships were derived by using publicly-available curve fitting algorithms developed in-house (http://ncgc.nih.gov/pub/openhts). A four parameter Hill equation was fitted to the concentration-response data by minimizing the residual error between the modeled and observed responses.
% is set by controls: 0 for no effect and ±100 for the full control effect; potency is the fitted concentration of half-maximal effect.
Note: nearly all actives have a fitted effect of over 65% in size.

SMILES | activity change, negative = inhibition | Potency
CC(C)(C)n1ncc2c(=O)n(Cc3ccc(Cl)cc3)cnc21 | – | inactive and 39.8 µM (active)
O=C1CSC(=S)N1/N=C/c1ccc(O)c([N+](=O)[O-])c1 | – | 28.2 µM (active)
CCc1ccc2nc3sc(C(=O)Nc4nnc(CC)s4)c(N)c3cc2c1 | – | 44.7 µM (active)
CC(C)(C)c1ccc(C(=O)C[n+]2cccc3cc(Cl)ccc32)cc1 | -3.13% (inactive) | –
N#CCC(=O)N/N=C/c1cn(Cc2ccc3ccccc3c2)c2ccccc12 | 3.82% (inactive) | –
Oc1ccc(Br)cc1C1C=C(c2ccc3c(c2)OCO3)NC(c2ccc(Cl)cc2)N1 (stereo not given) | -18% (inactive) | –
C[N+]1(CC(=O)c2cccs2)CCOCC1 | -17.5% (inactive) | –
Nc1nc(N)c(N=O)c(N)n1 | -13.9% (inactive) | –
CC1(C)C=Cc2c(ccc(C(=O)/C=C/c3ccccc3)c2O)O1 | -7.78% (inactive) | –
COCCNC(=O)Nc1ccc2nc(-c3ccco3)c(-c3ccco3)nc2c1 | – | 11.2 µM (active)
CC(=O)Nc1ccc2nc(SCCOc3cc(C)cc(C)c3)sc2c1 | 11.5% (inactive) | –
Cn1c(COc2ccccc2C(C)(C)C)nc2ccccc21 | -2.63% (inactive) | –
O=C(Nc1ccc(N2CCOCC2)cc1)c1ccc(-c2ccccc2[N+](=O)[O-])o1 | -16% (inactive) | –
CCN1CCN(c2ccc(/C=C/c3ccnc4ccccc34)cc2)CC1 | -31.7% (inactive) | –
CN(C)c1ccc(/C=c2\[nH]c(=O)/c(=C/c3ccc(N(C)C)cc3)[nH]c2=O)cc1 | -0.26% (inactive) | –
CN(C)c1cccc2ccccc12 | 1.97% (inactive) | –
O=C1NC(c2ccc(-c3ccccc3[N+](=O)[O-])o2)C(C(=O)c2ccc(Cl)cc2)C(O)(C(F)(F)F)N1 (stereo not given) | -22.5% (inactive) | –
COc1ccccc1CNC(=O)C(=O)NCC(c1ccco1)S(=O)(=O)c1ccc(F)cc1 (stereo not given) | 11.7% (inactive) | –
O=C(C[n+]1ccncc1)c1ccc2c(c1)CCCC2 | 13.6% (inactive) | –
CSc1nnc(SCc2nc3sc(C(=O)O)c(C)c3c(=O)[nH]2)s1 | – | 20 µM (active)
CN(C(=N)N)c1ccc(/C=C2\C=Cc3ccccc32)cc1 | -10.5% (inactive) | –
CC(C)(C)n1ncc2c(=O)n(Cc3ccc(C(=O)c4ccccc4)cc3)cnc21 | 6.55% (inactive) | –
CCC(C)N(c1ccc(/C=C/c2ccnc3ccccc23)cc1)C(C)CC (stereo not given) | -22.3% (inactive) | –
Brc1nc2ncnc(NCc3ccco3)c2[nH]1 | -16.5% (inactive) | –
CC(C)(C)n1ncc2c(=O)n(Cc3c(Cl)cccc3Br)cnc21 | -20% (inactive) | –
Cc1ccc(/C=C(\C#N)C(=O)Nc2cc(C)ccc2C)cc1 | 16.1% (inactive) | –
CCOc1n[nH]c(-c2ccccc2)n1 | -2.51% (inactive) | –
O=C(NCCc1ccccc1)c1ccc2c(c1)N(Cc1ccccc1)C(=O)c1ccccc1S2(=O)=O | -10.8% (inactive) | –
CN(C)CCCn1c(-c2ccc(Cl)cc2)csc1=Nc1ccccc1 | -14.2% (inactive) | –
N#Cc1ccc[n+](CC(=O)c2ccc(F)cc2)c1 | 17% (inactive) | –
